Sampled rows, rich in hits. Any-hit rate of the full collection: about 4.7%.
PABP1 MLLE inh = inhibitors of microRNA-mediated deadenylation, human PABP1 MLLE binding; inhibition, % at 20 µM; P11940; GST-MLLE / FITC-PAM2 fluorescence polarization; 360,000 compounds, 0.36% hits; in the data active = inhibition above about 35%, passing the limit was not always enough;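 also: plate controls were DMSO wells with GST-MLLE for no effect and wells lacking GST-MLLE protein for full effect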
ALR H2O2 inh = inhibitors of human sulfhydryl oxidase ALR; purified ALR, DTT oxidation, H2O2 HRP-luminol luminescence; AID 485317; 290,000 compounds, 3.8% hits; P55789; inhibition, % (no concentration beside the values);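 active = mean replicate inhibition above about 79%, with every replicate also reaching it, limit read from the data; inconclusive = only one of the two criteria met; inactive = mean below limit and not every replicate reaching it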
UBC9 SUMO inh = SUMOylation inhibition; P63279; HTRF SUMOylation assay, SAE1/SAE2 + UBC9, in vitro; inhibition, % at 35 µM; 290,000 compounds, 0.36% hits; in the data active = inhibition above about 50%, passing the limit was not always enough; inconclusive = no clear call, values can overlap the other calls
Target sequence (P63279 whole entry, looked up): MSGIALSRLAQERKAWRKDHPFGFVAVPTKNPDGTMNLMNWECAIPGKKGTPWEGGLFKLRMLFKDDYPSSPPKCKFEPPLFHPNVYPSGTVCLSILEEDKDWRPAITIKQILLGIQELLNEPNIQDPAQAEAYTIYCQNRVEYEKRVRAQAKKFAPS
PABP FP inh = PABP-poly(A) binding inhibition | P11940 | PABP-poly(A) RNA binding, fluorescence polarization | inhibition, % at 35 µM | 290,000 compounds, 1% hits | AID 2014;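 also: calls also rest on retests at 20 µM and on dose response follow-up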
eIF4H inh = inhibitors of RNA binding by human eIF4H; Q15056; eIF4H fluorescence polarization binding assay; inhibition, % at 35 µM; 290,000 compounds, 0.94% hits; AID 2012;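 also: calls also rest on retests at 20 µM and on dose response follow-up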
Efflux pump inh = blocks antifungal efflux pumps in multiplex yeast assay. S. cerevisiae Candida pump triplex, Nile Red efflux. inhibition, % at 10 µM. 330,000 compounds, 0.44% hits. AID 485275;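 active = plate passing quality check with inhibition over a set limit, or well fluorescence over plate mean plus 4 SD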;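 also: Nile Red retained in pooled yeast measured as flow cytometry median fluorescence; 0% = buffer negative control and 100% = Enniatin B positive control; higher means more Nile Red kept so more efflux inhibition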
The depositor's hits bear a star; ? = inconclusive; · = not tested or not shown; + = active, no number. Unless noted, no rule for the calls is given here.

SMILES	PABP1 MLLE inh	ALR H2O2 inh	UBC9 SUMO inh	PABP FP inh	eIF4H inh	Efflux pump inh
COc1cc(OC)cc(C(=O)N2CCN(C3CCC(C)CC3)CC2)c1 (stereo unspecified)	-11	·	·	·	·	·
CCCCc1cc(=O)oc2cc(C)cc(OC(C)C(=O)NCc3cccnc3)c12 (stereo unspecified)	5	0	13	-4	1	0
C=CCc1cc(C=Nc2ccc(N3CCOCC3)cc2)cc(OCC)c1O	6	·	·	·	·	·
CN(C)CCCNc1cc(O)c2ncccc2c1	41*	17	·	·	·	0
N=c1c(S(=O)(=O)c2ccc(Br)cc2)cc2c(=O)n3ccccc3nc2n1Cc1ccccc1	70	-1	11	50	39	0
CC(=O)c1ccc(OC2(C)CCN(Cc3csc4ccccc34)C2)cc1 (stereo unspecified)	-1	·	·	·	·	·
Cc1cccc(C(=O)N=c2sccn2C)c1[N+](=O)[O-]	11	25	6	6	-9	0
Cc1ccc(NCc2nc3ccccc3n2C)cc1	9	-2	2	-17	-1	0
CC1CCCC(C)N1c1nnc(N)s1 (stereo unspecified)	-29	95*	-10	5	14	0
O=C(CN1CCOCC1)N/N=C/c1ccccc1	18	3	16	-7	-1	0
O=C(COC(=O)[C@@H]1CCCN1C(=O)c1cccs1)Nc1cccc(Cl)c1	3	5	·	·	·	0
Cc1ccc2c(c1)c1c(n2CC(O)CN2CCCCC2C)CCCC1 (stereo unspecified)	-19	95*	8	6	6	0
COc1cc(/C=N/NC(=O)c2nnn(-c3nonc3N)c2C)ccc1OCc1ccc(Cl)cc1	8	·	·	·	·	·
S=c1[nH]nc(-c2ccc(Cl)cc2Cl)n1-c1ccc(Cl)cc1	-45	94*	2	8	-4	0
CC(C)C[C@H](N)c1nnc(SCC(=O)Nc2ccc(Br)cc2)o1	-23	99*	·	·	·	0
CC(=O)Nc1cccc(-c2ccnc3c2CC(C)(C(=O)Nc2cccc(OC(F)(F)F)c2)O3)c1 (stereo unspecified)	3	·	·	·	·	·
CCOc1ccc(C(=O)NC(=S)Nc2ccc(N3CCC(C)CC3)cc2)cc1[N+](=O)[O-]	16	·	10	-4	-10	·
COc1cc2cnc(-c3ccccc3F)cc2cc1OC	2	5	·	·	·	0
COc1cccc(/C=N/Nc2nc3ccccc3[nH]2)c1OC	-115	·	6	3	4	0
O=C(O)c1ccc2c(c1)C(=O)N(N1C(=O)c3ccccc3C1=O)C2=O	5	-5	12	122*	-12	0
CCN(CCCNC(=O)CCNC(=O)Cn1cnc2ccccc2c1=O)c1cccc(C)c1	6	99*	6	-13	-6	0
O=C(NC1CCCCC1)C(c1ccc(F)cc1)N(C(=O)c1csnn1)C1CCCC1 (stereo unspecified)	18	-6	12	8	2	0
NC(=S)Nc1cccc2cccnc12	13	-18	-22	2	2	0
CC(C)(Cc1ccc(O)cc1)NC(=O)CC(=O)N/N=C/c1ccc(Cl)cc1	-6	16	2	-8	-9	0
CCNc1nc(SCC(N)=O)nc2sc3c(c12)CCN(C)C3	37	·	12	42*	98	·
SMILES	PABP1 MLLE inh	ALR H2O2 inh	UBC9 SUMO inh	PABP FP inh	eIF4H inh	Efflux pump inh
Cc1ccc2c(c1)c1c3n2CCN=C3CCC1	-14	-11	11	76*	59*	0
Oc1ccc(O)c(Cc2nc3ccccc3s2)c1	-4	-19	-13	6.5*	82*	0
C#Cc1ccc(C(=O)NCc2ccc(N3CCCC3=O)cc2)cc1	15	-17	-11	+	61	0
COc1ccc(-n2c(C)cc(C(=O)CCl)c2C)cc1	-19	38	6	-6	-4	0
O=C(Nc1ccc2nc(-c3ccco3)[nH]c2c1)c1ccco1	12	-12	33	26*	61	0
CCOC(=O)c1nn(-c2ccc(F)cc2)cc1O	-1	-2	-11	10	8	0
O=C(CN1C(=O)CSc2ccccc21)NC1CCCC1	-9	-4	8	1	5	0
COc1ccc(-c2ccc(NCCN3CCOCC3)nn2)cc1OC	11	10	13	-2	-4	0
COc1ccccc1NCC(O)Cn1c2ccccc2c2ccccc21 (stereo unspecified)	7	87*	8	4	-13	0
Cc1cc(C)cc(NC(=O)COC(=O)c2cc(=O)[nH]c(=O)[nH]2)c1	9	-2	14	-2	-6	0
S=C(NCCCN1CCOCC1)NC1CCCC1	-16	-3	-2	0	-7	0
Oc1cc(O)cc(/C=C/c2ccc(O)c(O)c2)c1	-8	99*	·	·	·	0
COc1ccc(OC)c2c1C(=O)c1ccccc1C2=O	·	·	50*	67*	33	0
CC1(c2ccccc2)CC(C)(C)N2C(=O)Cc3cccc1c32 (stereo unspecified)	7	-9	-3	-4	-12	0
C=CCn1nc(C(=O)N2CCOCC2)cc1-c1sc(NC(=O)c2ccccc2)nc1C	12	·	·	·	·	·
O=C(NCC(=O)N1CCN(c2ccccc2O)CC1)c1ccco1	-7	90*	10	0	23	0
Cc1cccc2nc(-c3ccco3)c(Nc3ccc4c(c3)OCCO4)n12	-2	95*	0	-1	?	0
COCCCN1CC(=O)N2C(c3cccc(OC)c3OC)c3[nH]c4ccccc4c3C[C@H]2C1=O (stereo partly specified)	-9	-6	1	2	3	0
CCOC(=O)c1ccc(NC(=O)CSc2nc3c(c(=O)n2C)SC(C)C3)cc1 (stereo unspecified)	-10	100*	1	1	-7	0
Cc1cc(=O)[nH]c(SCC(=O)NCc2ccco2)n1	31	-20	10	6	68	0
COC(=O)c1ccc(NC(=O)c2ccc(C)cc2)o1	8	98*	30	3	1	0
C=CCSc1nc2c(c(=O)[nH]c(=O)n2C)n1C(C)C	41*	-4	8	2	2	0
CCOC(=O)C1(Cc2cccc(OC)c2)CCCN(C(=O)c2cc(C)oc2C)C1 (stereo unspecified)	-10	-18	·	·	·	0
O=C(CC1Sc2ccccc2NC1=O)NNc1cc(Cl)ccc1Cl (stereo unspecified)	8	·	·	·	·	·
Nc1ccccc1C(=O)NC1CCCNC1=O (stereo unspecified)	8	-3	·	·	·	0
O=C(CNCc1ccc(Cl)cc1)Nc1cc(S(=O)(=O)N2CCCC2)ccc1Cl	5	·	·	·	·	·
O=S(=O)(NC1=NCCCCC1)c1ccc2sc(NS(=O)(=O)c3ccc4ccccc4c3)nc2c1	28	87*	-41	1	2	0
